# PubChem BioAssay AID435030 (The Scripps Research Institute Molecular Screening Center, 2010)
# “And” between values parts separate entries of the source, which are not always exact repeats. Equal values may be shown once. The campaign covered roughly 330,000 compounds. About 940 (0.28%) were called active. The sample holds actives, similar compounds and a random draw of the others, so the mix is not that of the screen. Rule as the data show it: active = inhibition above about 12%; inactive = the rest. More than one record can exist for a structure, and the calls need not agree.
# Experiment: reduced growth of AddAB-expressing E. coli cells – absorbance, AddAB inhibitor project, primary screen (AID 435030);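 also: 0% = vehicle wells of infected cells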
# Details: E. coli expressing H. pylori AddAB, at 11.9 µM, stronger effect = higher value
row,SMILES,inhibition
1,Cc1ccc(C(=O)N/C(=C\c2cccs2)C(=O)NCCc2ccccn2)cc1C,-1.59% (inactive)
2,CCOC(=O)c1ccccc1N1C(=O)C2Sc3[nH]c(=O)sc3C(/C=C/c3ccccc3)C2C1=O (stereo unspecified),2.63% (inactive)
3,Oc1ccc(Br)cc1/C=N/Nc1ccccn1,4.69% (inactive)
4,O=C(NNC(=O)C1C2CCC(C2)C1C(=O)O)c1ccc(Cl)cc1 (stereo unspecified),-0.52% (inactive)
5,Oc1c(Br)cccc1/C=N/Nc1c(F)c(F)c(F)c(F)c1F,5.1% (inactive)
6,CC(C)C[C@H]1CN=C(Nc2ccccc2)N1CC1CCCCC1,2.92% (inactive)
7,NC(=O)C1CCN(C(=O)c2ccc3c(=O)n(Cc4cccc(Br)c4)c(=S)[nH]c3c2)CC1,1.96% (inactive)
8,C[C@H]1[C@H]2c3nc4ccccc4n3C[C@H]1ON2C1CCCCC1,3.89% (inactive)
9,O=C(CCc1ccc(S(=O)(=O)N2CCOCC2)cc1)OCC(=O)c1ccc(Br)cc1,3.02% (inactive)
10,COc1ccccc1NC(=O)C1=C(C)Nc2ncnn2C1c1ccc(C)o1 (stereo unspecified),-0.48% (inactive)
11,O=C(OCC(=O)N1CCN(C(=O)c2ccco2)CC1)c1c(Cl)cccc1Cl,1.58% (inactive)
12,CSCc1ccc(C(=O)Nc2cc(C)cc(C)c2)cc1,0.9% (inactive)
13,CC(=O)Oc1ccccc1C(=O)Nc1ncc([N+](=O)[O-])s1,13.3% (active)
14,CCCCNC(=O)c1cn(CC)c2cc(N3CCN(C(=O)c4ccco4)CC3)c(F)cc2c1=O,11.8% (inactive)
15,COc1c(N2CCN(C(=S)Nc3ccccc3F)C(C)C2)c(F)cc2c(=O)c(C(=O)O)cn(C3CC3)c12 (stereo unspecified),99.7% (active)
16,O=C(CSc1ccc(-c2ccccn2)nn1)Nc1ccccc1,12.4% (active)
17,Cc1noc(NS(=O)(=O)c2ccc(NC(=O)C34CCC(CC3)C4)cc2)c1C,1.62% (inactive)
18,Nc1nonc1-n1nnc(C(=O)N/N=C/c2cc(Br)ccc2O)c1CSC1=NCCS1,17.5% (active)
19,CNc1ccc(SC#N)cc1,3.2% (inactive)
20,Cc1ccc(S(=O)(=O)N2CCN(C(=O)Cn3c(=O)cnc4ccccc43)CC2)c(C)c1,0.34% (inactive)
21,CC1C(=O)N2CCCc3cc(S(=O)(=O)NCc4ccc(F)cc4)cc1c32 (stereo unspecified),-1.44% (inactive)
22,CC(=O)Nc1ccc(CN2CCN(Cc3ccc(F)c(F)c3)C(CCO)C2)cc1 (stereo unspecified),2.22% (inactive)

row,SMILES,inhibition
1,Cc1cc(C)cc(C(=O)NC2C(=O)N3C(C(=O)O)=C(CSc4nnc(C)s4)CSC23)c1 (stereo unspecified),-1.61% (inactive)
2,O=C(Nc1cccc(S(=O)(=O)N2CCOCC2)c1)C12CC3CC(CC(C3)C1)C2,0.82% (inactive)
3,CC(=O)/C(=N\Nc1ccc(Cl)cc1Cl)Sc1cccc2cccnc12,-1.2% (inactive)
4,O=C(CSc1ccc(-c2ccccc2)nn1)NCC1CCCO1 (stereo unspecified),-1.35% (inactive)
5,CN(C)[C@@H]1C(=O)C(C(N)=O)=C(O)[C@@]2(O)C(=O)C3=C(O)c4c(O)ccc(Cl)c4[C@@H](O)[C@H]3C[C@@H]12,100% (active)
6,Cc1noc(C)c1C(=O)OC(C)C(=O)Nc1ccc2c(c1)OCO2 (stereo unspecified),1.01% (inactive)
7,CN(NC(=O)C1CC(=O)N(c2ccccc2)C1)C1=NS(=O)(=O)c2ccccc21 (stereo unspecified),1% (inactive)
8,CC1(C)CC(=O)c2cnc3nc4ccccc4n3c2C1,-0.86% (inactive)
9,COc1cccc(C(=O)N2CCC(n3nccc3NC(=O)C3CCOC3)CC2)c1 (stereo unspecified),0.08% (inactive)
10,C/[N+]([O-])=C\c1ccc([N+](=O)[O-])o1,79% (active)
11,Cc1nnc(NC(=O)Cn2c(=O)sc3ccccc32)s1,3.04% (inactive)
12,CCC(=C/c1sc2ccc3ccccc3c2[n+]1C)/C=C1\Sc2ccc3ccccc3c2N1C,9.85% (inactive)
13,O=C(C/C(=N\NC(=O)c1ccccc1Br)C(F)(F)F)c1cccs1,0.69% (inactive)
14,C=CCOc1cccc(CNCc2cccnc2)c1,4.34% (inactive)
15,CCOCCCn1c(NN)nc2ccccc2c1=O,1.87% (inactive)
16,O=C(Nc1cccnc1Cl)c1cc(-c2ccccc2O)on1,3.57% (inactive)
17,CCc1noc(C)c1C(=O)NNC(=O)c1ccc(F)cc1,-0.34% (inactive)
18,CC1(C)c2[nH]c3ccccc3c2C[C@H]2C(=O)N(N)CC(=O)N21,-0.5% (inactive)
19,O=C(O)c1cccc(NC(=S)N/N=C/c2c[nH]c3ccccc23)c1,3.31% (inactive)
20,O=C(OCC(=O)c1cccs1)c1ccc([N+](=O)[O-])o1,16.4% (active)
21,Cc1csc(NC(=O)C2CCCN2C(=O)OCC(C)C)n1 (stereo unspecified),0.97% (inactive)
22,Cc1ccc(COc2ccc(C(=O)NN)cc2)cc1,3% (inactive)

row,SMILES,inhibition
1,Cc1cc(C)c2c(c1)cc(C)c1nnc(SCC(=O)Nc3cc(C)on3)n12,1.96% (inactive)
2,CCCCNC(=O)C1(c2ccc(OC)cc2)CCOCC1,0.97% (inactive)
3,COC(=O)c1cc(S(=O)(=O)N2CCC(C(N)=O)CC2)oc1C,-2.11% (inactive)
4,COC(=O)C1(C)NC(c2ccc(F)cc2)C2C(=O)N(c3ccccc3)C(=O)C21 (stereo unspecified),1.16% (inactive)
5,CCNc1nc(NC(C)C)nc(N2CC(=O)N(CC(=O)OCC)C2=N)n1,-0.43% (inactive)
6,COC(=O)N/N=C/c1ccc(-c2ccc(Cl)c(Cl)c2)o1,1.71% (inactive)
7,Cc1ccc(C(=O)/C=C/Nc2ccc(S(=O)(=O)Nc3onc(C)c3C)cc2)cc1,12.7% (active)
8,Cn1nnc2cc(C(=O)NCCC3=CCCCC3)ccc21,0% (inactive)
9,O=C(CC(O)(C(F)(F)F)C(F)(F)F)Nc1ccc(Cl)c(Cl)c1,18.6% (active)
10,COC(=O)N/N=C/c1cn(CCCOc2ccc(C)cc2)c2ccccc12,3.22% (inactive)
11,O=C(NCC1CCCO1)C(C(=O)c1ccccc1)n1cc(Cl)ccc1=O (stereo unspecified),99.8% (active)
12,COC(=O)C1=C(C)N(C)C(=O)NC1c1ccc([N+](=O)[O-])o1 (stereo unspecified),3.34% (inactive)
13,C#CCSc1nnc(-c2sc3ccccc3c2Cl)o1,1.12% (inactive)
14,CCOc1ccc(N(CC(=O)Nc2ccccc2F)S(=O)(=O)c2c(C)[nH]c(=O)[nH]c2=O)cc1,3.71% (inactive)
15,Cc1ccc(S(=O)(=O)N2[C@@H](c3cccc4ccccc34)C(C(=O)O)=C[C@H]2C(C)(C)C)cc1,-0.17% (inactive)
16,Cc1cc(C)c(S(=O)(=O)N2CCCC2CNC(=O)c2ccc3c(c2)OCO3)c(C)c1 (stereo unspecified),2.32% (inactive)
17,CS(=O)(=O)c1ccc(Cl)c(NC(=O)COC(=O)c2ncc(Cl)c(Cl)c2Cl)c1,1.36% (inactive)
18,Cc1ccc(SCc2c(C(=O)N/N=C/c3cccnc3)nnn2-c2nonc2N)cc1,3.86% (inactive)
19,Oc1cccc(/C=N/Nc2ccc(Cl)nn2)c1O,13.3% (active)
20,O=C(Oc1ccc([N+](=O)[O-])cc1)c1ccc2ccccc2n1,0.94% (inactive)
21,Nc1nonc1-n1nnc(C(=O)N/N=C/c2ccccc2O)c1CN1CCCC1,4.54% (inactive)
22,CSC(=S)N/N=C/c1c[nH]c2ccccc12,14.4% (active)

row,SMILES,inhibition
1,Brc1cnc(N2CCCC2)nc1N1CCCCC1,2.22% (inactive)
2,Cc1cn(C2C=CC(CO)O2)c(=O)[nH]c1=O (stereo unspecified),20.5% (active)
3,C=C1CCN([C@H](C(=O)NCc2cc(OC)c(OC)c(OC)c2)C(C)C)S(=O)(=O)c2ccccc21,0.6% (inactive)
4,COc1ccc2cc(CCl)c(Cl)nc2c1,-0.08% (inactive)
5,CC(C)(C)SCCSC1=CC(=O)CC(c2ccccc2)C1 (stereo unspecified),0.25% (inactive)
6,CCOc1ccc(NC(=O)CN(C)C(=O)Cc2sc(C)nc2-c2ccc(F)cc2)cc1OCC,1.75% (inactive)
7,CCn1cc(CN2CCN(CC(C)(C)C)C(CCO)C2)c2ccccc21 (stereo unspecified),-1.04% (inactive)
8,COc1ccc(NC(=O)C(Br)C(C)C)cc1 (stereo unspecified),0.42% (inactive)
9,CC1CCCN(C(=O)c2ccc3c(c2)C(=O)N(CCC2=CCCCC2)C3=O)C1 (stereo unspecified),22.9% (active)
10,COc1cccc(OC)c1CN(C)C(=O)c1cnccc1C(F)(F)F,3.15% (inactive)
11,O=C(Nc1ccc(Br)cn1)c1ccc([N+](=O)[O-])cc1Cl,-0.17% (inactive)
12,COc1ccc(CNC(=O)CN(Cc2ccc(Cl)cc2)S(C)(=O)=O)cc1,3.57% (inactive)
13,COc1ccc(CCN=C2SCC(=O)N2Cc2ccccc2)cc1OC,1.52% (inactive)
14,COC(=O)c1cc(S(=O)(=O)Nc2ccc(C)c(F)c2)c[nH]1,2.73% (inactive)
15,CN1C(=O)c2ccc(C(=O)Nc3ccc(Br)cn3)cc2C1=O,-3.02% (inactive)
16,O=C(CCNS(=O)(=O)c1ccccc1)NCCSc1ccc(Br)cc1,-1.46% (inactive)
17,CCOc1ccccc1NC(=O)COc1ccc(S(=O)(=O)N2CCCC2)cc1,2.68% (inactive)
18,Cc1ccc(-c2nnc(CN3CCN(C)CC3)o2)cc1,-0.67% (inactive)
19,O=C(OCC1O[C@@H](OC(=O)c2cc(O)c(O)c(O)c2)[C@@H](OC(=O)c2cc(O)c(O)c(O)c2)[C@@H](OC(=O)c2cc(O)c(O)c(O)c2)[C@@H]1OC(=O)c1cc(O)c(O)c(O)c1)c1cc(O)c(O)c(O)c1 (stereo partly specified),27.8% (active)
20,CC(Sc1nnc(Cc2ccc([N+](=O)[O-])cc2)o1)C(N)=O (stereo unspecified),2.62% (inactive)
21,COC(=O)C1=C(Nc2ccc(C)cc2)C=C(C)C(C(=O)OC)C1c1ccc(F)cc1 (stereo unspecified),1.3% (inactive)
22,CCOc1ccccc1NC(=O)C12CC3CC(C1)CC(c1ccc(C)cc1)(C3)C2,78.7% (active)

row,SMILES,inhibition
1,CCOc1ccc(OCC)c(NC(=O)C(NS(=O)(=O)c2ccc3c(c2)oc(=O)n3C)C(C)C)c1 (stereo unspecified),0.33% (inactive)
2,C=CCNC(=O)c1csc(-c2ccccc2)n1,0.48% (inactive)
3,CO/N=C(\C(=O)N[C@@H]1C(=O)N2C(C(=O)O)=C(COC(C)=O)CS[C@H]12)c1csc(N)n1 (stereo in doubt),98.8% (active) and 99.7% (active) and -0.42% (inactive)
4,CCOC(=O)c1cnc(-n2nc(C)cc2C)nc1NNc1cc(C)nc(-c2ccccc2)n1,1.33% (inactive)
5,O=C(NCC1CCCO1)/C(=C/c1ccc(Cl)cc1)NC(=O)c1ccccc1 (stereo unspecified),3.87% (inactive)
6,COc1ccc(OC)c(NC(=O)C2CCCN2S(=O)(=O)c2cccc3nsnc23)c1 (stereo unspecified),2.19% (inactive)
7,CCOC(=O)C1=NOC(Cn2cc(C(C)=O)c(=O)[nH]c2=O)C1 (stereo unspecified),3.64% (inactive)
8,COC(=O)c1oc2ccc(Br)cc2c1NC(C)=O,-2.24% (inactive)
9,CC(=O)c1c(C)n([O-])c2ccccc2[n+]1=O,38.5% (active)
10,Cc1nnc(SCCCCSc2nnc(C)c(=O)[nH]2)[nH]c1=O,-1.42% (inactive)
11,COc1ccc(N2CCN(S(=O)(=O)CCNC(=O)C34CC5CC(CC(C5)C3)C4)CC2)cc1,3.21% (inactive)
12,O=C(/C=C/c1ccc([N+](=O)[O-])o1)NNC(=O)c1ccc(F)cc1,97.8% (active)
13,Cc1nnc(SCC2=C(C(=O)O)N3C(=O)C(NC(=O)Cn4nc(C)c(Cl)c4C)C3SC2)s1 (stereo unspecified),-3.23% (inactive)
14,Cc1nn(CC#N)c(=O)n1N(C)c1ncc(C(F)(F)F)cc1Cl,-0.77% (inactive)
15,CCn1c(=S)sc2c(=O)n(CC(=O)Nc3ccc(OC)cc3)c(C)nc21,0.15% (inactive)
16,CCN1/C(=C\c2ccc3ccccc3[n+]2CC)Sc2cc(C)ccc21,13.3% (active)
17,NC(=O)COC(=O)c1sc2cc(F)ccc2c1Cl,1.69% (inactive)
18,COc1cc(C)c(C(C)C)cc1S(=O)(=O)n1ccnc1,2.64% (inactive)
